A number with no mark means an inactive call.
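Note: TDF is a line of transformed human dermal fibroblasts of mesenchymal origin.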

The subject of this assay is TDF. As to the kind of experiment: H1.0 immunofluorescence intensity relative to DMSO (% of DMSO); higher = stronger H1.0 induction, active = 120 or more. The following applies: concentration: 10 µM; 24 h. The method, boiled down: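 Cell number or H1.0 nuclear intensity appears as percent of the plate control, based on the median of replicates. Measurements came from HCC1569 and TDF cells exposed in triplicate to compounds at 10 µM for 24 h at 37 °C, then imaged in six fields per well at ×10. Positional effects were smoothed out of HCC1569 values.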
Consider `Cl.NCCNC(=O)c1ncsc1-c1cccc(F)c1` [Ro 41-1049 hydrochloride], for which the H1.0 immunofluorescence intensity was 97.4.

For the molecule `CCn1nc(C(=O)O)c(=O)c2cc3c(cc21)OCO3` [Cinoxacin], the H1.0 immunofluorescence intensity was 95.7.

For `CCOC(=O)CCNc1cc(N2CCc3ccccc3CC2)nc(-c2ccccn2)n1`, the H1.0 immunofluorescence intensity is 171 (active).

For the molecule `CCCCCC=CCC=CCC=CCCCCCCC(=O)O` [8(Z), 11(Z), 14(Z)-Eicosatrienoic Acid], the H1.0 immunofluorescence intensity is 97.9.

Turning to `CCn1cc(C(=O)O)c(=O)c2cc(F)c(N3CCNC(C)C3)c(F)c21.Cl` (stereo not given) [Lomefloxacin hydrochloride], the H1.0 immunofluorescence intensity was 92.2.

As for `CCCCCC=CCC=CC=CC=CC(SCC(NC(C)=O)C(=O)O)C(O)CCCC(=O)O` (stereo not given) [N-Acetyl-leukotriene E4], the H1.0 immunofluorescence intensity was 92.

`CCCn1c(=O)c2[nH]c(-c3ccc(OCC(=O)NCCN)cc3)nc2n(CCC)c1=O` [Xanthine amine congener]: the H1.0 immunofluorescence intensity is 98.

In the case of `CCCCCC=CCC=CCC=CC=CC(O)CCCC(=O)O` (stereo not given), the H1.0 immunofluorescence intensity was 104.

Turning to `CCSC(N)=Nc1ccc(C(F)(F)F)cc1.Cl` [TFPI hydrochloride], the H1.0 immunofluorescence intensity was 99.6.

As for `CN(C)C(=O)Nc1cccc(-c2ccc(N(C)C)cc2)c1` [3-(4'-(dimethylamino)-[1,1'-biphenyl]-3-yl)-1,1-dimethylurea], the H1.0 immunofluorescence intensity is 97.6.

In the case of `Cl.OCC1NCC(O)C(O)C1O` (stereo not given) [1-Deoxynojirimycin hydrochloride], the H1.0 immunofluorescence intensity was 85.2.

As to `CCCCCCCCCC(=O)O` [Decanoic acid], the H1.0 immunofluorescence intensity is 100.

`Nc1ccc(CCNc2ncnc3c2ncn3C2OC(CO)C(O)C2O)cc1` (stereo not given) [N6-2-(4-Aminophenyl)ethyladenosine]: the H1.0 immunofluorescence intensity was 85.9.

`C[N+]1(C)C2CC(OC(=O)C(O)(c3cccs3)c3cccs3)CC1C1OC12.[Br-]` (stereo not given) [Tiotropium Bromide]: the H1.0 immunofluorescence intensity was 95.7.

As for `Cc1cc2cc3c(C)cc(=O)oc3c(C)c2o1` [4,5',8-Trimethylpsoralen], the H1.0 immunofluorescence intensity is 97.2.

With `CC1=C(C)C(=O)C(C(CCCCCC(=O)O)c2ccccc2)=C(C)C1=O` (stereo not given) [Seratrodast], the H1.0 immunofluorescence intensity is 99.3.

In the case of `CC1=c2[nH]c3c(c2CCN1)C=CC(=O)C=3.Cl.O.O`, the H1.0 immunofluorescence intensity is 97.7.

As for `CCc1nn(CCCN2CCN(c3cccc(Cl)c3)CC2)c(=O)n1CCOc1ccccc1`, the H1.0 immunofluorescence intensity is 95.3.

For `COc1cc2nc(N(C)CCCNC(=O)C3CCCO3)nc(N)c2cc1OC` (stereo not given) [Alfuzosin], the H1.0 immunofluorescence intensity was 97.7.

In the case of `CN1CCN(C2=Nc3cc(F)ccc3Cc3ccccc32)CC1` [Fluperlapine], the H1.0 immunofluorescence intensity was 100.

In the case of `CC(OC1OCCN(Cc2nc(=O)[nH][nH]2)C1c1ccc(F)cc1)c1cc(C(F)(F)F)cc(C(F)(F)F)c1` (stereo not given) [Aprepitant], the H1.0 immunofluorescence intensity was 99.3.

Consider `OCC1OC(Oc2ccc(O)cc2)C(O)C(O)C1O` (stereo not given) [Arbutin], for which the H1.0 immunofluorescence intensity is 102.

As to `CC(Cc1ccccc1)(NC(=O)CN)c1ccccc1.Cl` (stereo not given), the H1.0 immunofluorescence intensity was 103.

Regarding `CN(Cc1cc(Br)cc(Br)c1N)C1CCCCC1` [Bromhexine], the H1.0 immunofluorescence intensity was 88.6.

For `CC(C)NCC(O)c1ccc(O)c(O)c1.Cl` (racemic), the H1.0 immunofluorescence intensity is 97.4.

As for `COc1cc2c(cc1OC)-c1cc3ccc(OC)c(OC)c3c[n+]1CC2.[Cl-]` [Palmatine chloride], the H1.0 immunofluorescence intensity is 96.1.

Take `COc1cccc2c1C(=O)c1c(O)c3c(c(O)c1C2=O)CC(O)(C(C)=O)CC3OC1CC(N)C(O)C(C)O1` (stereo not given) [Daunorubicin]: the H1.0 immunofluorescence intensity was 134 (active).

With `CCCCCN(C)CCC(O)(P(=O)(O)O)P(=O)(O)O` [Ibandronate], the H1.0 immunofluorescence intensity is 98.4.

Turning to `CCCCCCCCCCCCC(O)C(=O)O` (stereo not given) [2-Hydroxymyristic acid], the H1.0 immunofluorescence intensity is 95.6.

For `COc1ccc(-c2cc(=O)c3c(OC)c(OC)c(OC)cc3o2)cc1OC` [Sinensetine], the H1.0 immunofluorescence intensity is 93.9.

Consider `COc1cc2c(cc1OC)-c1cc(=Nc3c(C)cc(C)cc3C)n(C)c(=O)n1CC2.Cl` [Trequinsin.HCl], for which the H1.0 immunofluorescence intensity is 92.8.

`O=C1Nc2ccccc2C1=C1Nc2ccccc2C1=O` [Indirubin]: the H1.0 immunofluorescence intensity is 105.

For `CC[N+](CC)(CC)CC(=O)Nc1c(C)cccc1C.[Br-]` [Lidocaine N-ethyl bromide quaternary salt], the H1.0 immunofluorescence intensity was 88.4.

Turning to `O=C(NOCC1CC1)c1ccc(F)c(F)c1Nc1ccc(I)cc1Cl`, the H1.0 immunofluorescence intensity was 93.3.

With `CC(C)Cc1ccc(C(C)C(=O)NO)cc1` (stereo not given) [Ibuproxam], the H1.0 immunofluorescence intensity was 87.3.

Regarding `C#C[C@@]1(OC(C)=O)CC[C@H]2[C@@H]3CCC4=CC(=O)CC[C@@H]4[C@H]3CC[C@@]21C` [(17beta)-17-ethynyl-3-oxoestr-4-en-17-yl acetate], the H1.0 immunofluorescence intensity is 95.5.

`CC(C)NCC(O)COc1cccc2[nH]ccc12` (stereo not drawn) [S(-)-Pindolol]: the H1.0 immunofluorescence intensity is 84.4.

Turning to `O=C(O)C=CC(=O)O.c1cnc(N2CCN(Cc3ccc4c(c3)OCO4)CC2)nc1` [Piribedil maleate], the H1.0 immunofluorescence intensity is 93.8.

With `CCC1(O)CC2CN(CCc3c([nH]c4ccccc34)C(C(=O)OC)(c3cc4c(cc3OC)N(C=O)C3C(O)(C(=O)OC)C(OC(C)=O)C5(CC)C=CCN6CCC43C65)C2)C1.O=S(=O)(O)O` (stereo not given) [Vincristine sulfate], the H1.0 immunofluorescence intensity was 167 (active).

For the molecule `CCN1CCCC1CNC(=O)c1c(OC)ccc(I)c1O` (stereo not given), the H1.0 immunofluorescence intensity was 96.7.
